Our source for the growth values is PubChem BioAssay (NCI).

This is part of a sample that, as a whole, favours compounds with a hit. Of some 83,000 tested, about 20% had one in any assay.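 Single-concentration screen, 48 h exposure, 96-well plates. Endpoint: percent growth. Below 10 = active.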 Values without a mark were called inactive. Active and inactive are the calls of the source.

Test in all cases: NCI-60 one-dose screen, 48 h (100 = growth as untreated, 0 = no growth, -100 = all killed)
Common to all, as to conditions: 10 µM unless noted

Experiment [1] deals with SK-MEL-2 melanoma.
For experiment [2], the system named is EKVX NSCLC.
Experiment [3] deals with SN12C renal.
Experiment [4] concerns UO-31 renal.
Experiment [5] has as its system TK-10 renal.
In experiment [6] the test system is ACHN renal.
Experiment [7] relates to CAKI-1 renal.
Experiment [8] relates to A498 renal.
Experiment [9] concerns CCRF-CEM leukemia.
Experiment [10] concerns MOLT-4 leukemia.

Take `CCCOc1ccc(-c2nc(-c3ccc(N)cc3)cs2)cc1`: the growth is 107% in experiment [1]; 95.6% in experiment [2]; 95.2% in experiment [3]; 77.1% in experiment [4]; 125% in experiment [5]; 97.1% in experiment [6]. The growth in experiment [7] was 79.3%; in experiment [8], 215%; in experiment [9], 85.6%; in experiment [10], 116%.
As to `Cc1cc(SC#N)ncn1`, the growth in experiment [1] is 66.9%; in [2], 101%; in [3], 94.9%; in [4], 96.2%; in [5] it was 101%; in experiment [6] it was 98.4%. For the same molecule, the growth in [7] was 98.9%; in experiment [8], 102%; in [9], 88%; in [10], 109%.
For the molecule `O=C1NC(=O)C(Cc2ccccc2)(Cc2ccccc2)N1`, the growth was 102% in [1]; 101% in [2]; 97.9% in experiment [3]; 93.6% in experiment [4]; 89.4% in experiment [5]; 109% in experiment [6]. Moreover, the growth in experiment [7] is 92.1%; in experiment [8], 102%; in experiment [9], 92.4%; in experiment [10], 90.5%.
In the case of `Nc1cccc2c1C(=O)c1cccc(NC(=O)c3ccccc3)c1C2=O`, the growth in [1] is 33.4%; in experiment [2] it was 2.26% (active); in experiment [3], 47.1%; in experiment [4], 9.99% (active); in [5], 32.1%; in [6] it was 41.5%. Further, the growth in experiment [7] is 12%; in [8], 16.7%; in experiment [9] it was 12.6%; in experiment [10] it was 41%.
Regarding `COc1ccc(/C=C2\N=C(Nc3ccccc3)N(NC(=O)c3ccccn3)C2=O)cc1`, the growth in [1] was 102%; in [2], 91.5%; in experiment [3], 94.7%; in [4], 72.3%; in experiment [5], 127%; in experiment [6], 99.4%. Moreover, the growth in experiment [7] was 87.5%; in experiment [8] it was 81.5%; in experiment [9], 99.2%; in experiment [10], 76.7%.
`CC1(C)C(=O)/C(=C\c2cccnc2)C[C@]2(C)[C@H]3CC[C@@H]4[C@H]5[C@H](C(=O)/C=C/c6cccnc6)CC[C@]5(C(=O)O)CC[C@@]4(C)[C@]3(C)CC[C@@H]12`: the growth in experiment [1] is -55.1% [100 µM] (active); in experiment [2], -73% [100 µM] (active); in experiment [3], -29.4% [100 µM] (active); in experiment [4] it was -32.9% [100 µM] (active); in experiment [5], -89.5% [100 µM] (active); in experiment [6], -71.1% [100 µM] (active). The growth in [7] is -66% [100 µM] (active); in experiment [8], -77.5% [100 µM] (active); in experiment [9], -6.59% [100 µM] (active); in experiment [10] it was 4.49% [100 µM] (active).
On to `Cc1cccc(C[C@H](NC(=O)Nc2ccc(Cl)cc2F)C(=O)N[C@@H]2C(=O)N3C[C@H](O)C[C@H]3C(=O)N3CCCC[C@H]3C(=O)N[C@@H](C)C(=O)N3C[C@H](C)C[C@H]3C(=O)O[C@H]2C)c1`, for which the growth is 0.151% (active) in experiment [1]; 24.6% in [2]; 9.57% (active) in [3]; 10.3% in [4]; 29.2% in experiment [5]; 8.94% (active) in [6]. Moreover, the growth in experiment [7] is 8.12% (active); in [8], -4.82% (active); in experiment [9], 31%; in experiment [10], 14.7%.
Consider `Cc1ccc(Cn2c(O)c(N=NC(=O)c3ccc(S(N)(=O)=O)cc3)c3ccccc32)cc1`, for which the growth was 109% in experiment [1]; 103% in [2]; 96.9% in experiment [3]; 73% in [4]; 106% in experiment [5]; 93.3% in experiment [6]. The growth in experiment [7] is 92.9%; in [8] it was 86.8%; in [9], 106%; in experiment [10], 93.8%.
Consider `O=C1Cc2c(sc3c(F)cccc23)C(c2ccccc2[N+](=O)[O-])N1` (stereo not given), for which the growth was 126% in experiment [1]; 85.2% in [2]; 99.1% in [3]; 69.6% in experiment [4]; 142% in experiment [5]; 101% in experiment [6]. Moreover, the growth in experiment [7] is 75.1%; in experiment [8], 115%; in experiment [9] it was 110%; in [10], 106%.
As to `COc1ncnc2c(-c3ccccc3)cn(COCc3ccccc3)c12`, the growth in experiment [1] was 34.5%; in experiment [2] it was 41.4%; in experiment [3], 66.6%; in experiment [4], 44.2%; in experiment [5] it was 43.1%; in experiment [6], 51%. In addition, the growth is 64.3% in [7], 51.9% in [8], 41.1% in experiment [9] and 7.9% (active) in experiment [10].
For `C=C(C)[C@@H]1CC[C@]2(C(=O)NCCCN)CC[C@]3(C)[C@H](CC[C@@H]4[C@@]5(C)CC[C@H](O)C(C)(C)[C@@H]5CC[C@]43C)[C@@H]12`, the growth was -24.2% [100 µM] (active) in experiment [1]; -15.7% [100 µM] (active) in experiment [2]; -34.7% [100 µM] (active) in experiment [3]; -34.3% [100 µM] (active) in experiment [4]; -32.2% [100 µM] (active) in [5]; -49.2% [100 µM] (active) in experiment [6]. Besides, the growth in [7] is -54.5% [100 µM] (active); in [8], -44.8% [100 µM] (active); in experiment [9] it was 1.39% [100 µM] (active); in experiment [10] it was 2.76% [100 µM] (active).
